Data reported in ChEMBL document CHEMBL1961873, “Compounds: GSK PKIS; Assays: Nanosyn kinase panel” (2012).

What was measured:
[1] = target: T1, Serine/threonine-protein kinase Nek9 (Homo sapiens) (UniProt Q8TD19); settings: at 1 µM;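 note: each value is a mean percent inhibition of NEK9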
T1 sequence (whole entry): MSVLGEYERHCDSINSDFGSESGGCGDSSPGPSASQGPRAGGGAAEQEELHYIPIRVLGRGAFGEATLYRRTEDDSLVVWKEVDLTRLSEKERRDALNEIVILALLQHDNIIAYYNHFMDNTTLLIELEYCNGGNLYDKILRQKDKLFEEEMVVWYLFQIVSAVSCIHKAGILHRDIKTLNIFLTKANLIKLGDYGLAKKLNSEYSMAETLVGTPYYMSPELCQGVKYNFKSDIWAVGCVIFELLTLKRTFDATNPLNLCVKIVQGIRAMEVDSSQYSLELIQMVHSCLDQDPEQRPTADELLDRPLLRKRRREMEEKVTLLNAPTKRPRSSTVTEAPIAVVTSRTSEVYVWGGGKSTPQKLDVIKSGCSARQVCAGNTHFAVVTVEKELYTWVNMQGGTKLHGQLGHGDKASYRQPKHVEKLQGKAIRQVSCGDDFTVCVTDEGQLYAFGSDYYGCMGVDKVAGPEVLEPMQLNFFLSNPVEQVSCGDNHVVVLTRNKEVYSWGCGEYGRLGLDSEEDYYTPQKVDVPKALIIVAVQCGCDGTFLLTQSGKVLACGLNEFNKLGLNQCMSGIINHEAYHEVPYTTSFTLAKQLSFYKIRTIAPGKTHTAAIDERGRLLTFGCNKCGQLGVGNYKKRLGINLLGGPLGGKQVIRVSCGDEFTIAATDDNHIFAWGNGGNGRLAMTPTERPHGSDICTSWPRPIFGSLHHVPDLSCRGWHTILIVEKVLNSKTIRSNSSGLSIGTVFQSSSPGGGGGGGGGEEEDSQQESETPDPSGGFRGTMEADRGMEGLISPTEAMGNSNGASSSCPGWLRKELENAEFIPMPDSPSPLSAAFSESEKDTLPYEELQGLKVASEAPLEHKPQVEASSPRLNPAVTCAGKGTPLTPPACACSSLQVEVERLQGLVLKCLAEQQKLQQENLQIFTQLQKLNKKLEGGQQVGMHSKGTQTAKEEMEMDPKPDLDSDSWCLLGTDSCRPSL

[2] = target: Serine/threonine-protein kinase PLK1 (Homo sapiens) (UniProt P53350); settings: at 0.1 µM
[3] = target: Serine/threonine-protein kinase PLK1 (Homo sapiens) (UniProt P53350); settings: at 1 µM
[4] = target: T2, Dual specificity protein kinase TTK (Homo sapiens) (UniProt P33981); settings: at 0.1 µM
T2 sequence (whole entry): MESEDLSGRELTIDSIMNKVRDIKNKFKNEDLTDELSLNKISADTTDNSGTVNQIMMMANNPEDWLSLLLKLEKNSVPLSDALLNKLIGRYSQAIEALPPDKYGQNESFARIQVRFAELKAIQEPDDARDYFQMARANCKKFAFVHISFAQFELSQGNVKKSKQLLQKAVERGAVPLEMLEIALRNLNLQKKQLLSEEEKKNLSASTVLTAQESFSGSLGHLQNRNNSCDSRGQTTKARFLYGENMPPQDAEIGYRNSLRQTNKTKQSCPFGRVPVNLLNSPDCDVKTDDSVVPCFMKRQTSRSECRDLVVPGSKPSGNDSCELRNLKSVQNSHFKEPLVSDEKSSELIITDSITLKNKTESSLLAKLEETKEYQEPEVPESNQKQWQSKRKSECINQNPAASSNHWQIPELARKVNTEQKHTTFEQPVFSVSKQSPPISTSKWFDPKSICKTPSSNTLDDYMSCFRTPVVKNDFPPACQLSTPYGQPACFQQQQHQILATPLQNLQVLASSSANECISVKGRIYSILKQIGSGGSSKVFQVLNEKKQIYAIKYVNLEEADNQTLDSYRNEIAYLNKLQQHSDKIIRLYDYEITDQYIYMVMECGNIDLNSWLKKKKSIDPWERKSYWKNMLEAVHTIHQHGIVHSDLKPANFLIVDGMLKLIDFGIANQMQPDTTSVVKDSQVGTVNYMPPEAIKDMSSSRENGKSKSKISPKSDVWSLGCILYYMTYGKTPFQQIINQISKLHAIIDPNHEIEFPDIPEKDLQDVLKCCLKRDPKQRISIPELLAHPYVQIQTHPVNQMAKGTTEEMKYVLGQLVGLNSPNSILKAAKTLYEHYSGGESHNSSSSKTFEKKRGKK

[5] = system: T3, Receptor-type tyrosine-protein kinase FLT3 (Homo sapiens), P36888 [D835Y]; settings: at 1 µM
T3 sequence (whole entry): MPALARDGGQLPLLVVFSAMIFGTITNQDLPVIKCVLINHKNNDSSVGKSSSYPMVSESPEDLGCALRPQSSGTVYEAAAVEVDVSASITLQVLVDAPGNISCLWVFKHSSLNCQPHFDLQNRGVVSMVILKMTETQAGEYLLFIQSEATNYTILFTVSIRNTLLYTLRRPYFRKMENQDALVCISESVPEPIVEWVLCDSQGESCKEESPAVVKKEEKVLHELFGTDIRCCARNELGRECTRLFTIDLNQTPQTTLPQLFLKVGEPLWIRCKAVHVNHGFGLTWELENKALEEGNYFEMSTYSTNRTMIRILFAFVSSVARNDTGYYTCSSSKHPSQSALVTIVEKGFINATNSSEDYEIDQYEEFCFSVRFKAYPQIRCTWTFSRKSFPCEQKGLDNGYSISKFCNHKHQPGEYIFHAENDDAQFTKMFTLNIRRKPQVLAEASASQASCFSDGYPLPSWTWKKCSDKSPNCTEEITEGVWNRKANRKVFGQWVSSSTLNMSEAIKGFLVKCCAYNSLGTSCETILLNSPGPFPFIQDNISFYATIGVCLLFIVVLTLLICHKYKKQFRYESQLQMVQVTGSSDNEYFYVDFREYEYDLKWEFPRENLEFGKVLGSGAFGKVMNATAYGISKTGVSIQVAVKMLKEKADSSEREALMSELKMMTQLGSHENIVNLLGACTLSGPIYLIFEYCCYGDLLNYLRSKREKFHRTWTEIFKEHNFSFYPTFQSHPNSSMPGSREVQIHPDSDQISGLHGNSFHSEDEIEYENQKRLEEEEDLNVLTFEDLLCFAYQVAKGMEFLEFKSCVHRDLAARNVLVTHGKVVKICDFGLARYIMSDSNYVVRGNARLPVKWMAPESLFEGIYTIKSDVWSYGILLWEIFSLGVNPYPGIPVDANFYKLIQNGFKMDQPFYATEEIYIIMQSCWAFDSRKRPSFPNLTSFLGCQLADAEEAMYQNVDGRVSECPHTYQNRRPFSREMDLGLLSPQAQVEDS

[6] = target: Vascular endothelial growth factor receptor 3 (Homo sapiens) (UniProt P35916); settings: at 0.1 µM
[7] = target: Vascular endothelial growth factor receptor 3 (Homo sapiens) (UniProt P35916); settings: at 1 µM
[8] = target: Macrophage colony-stimulating factor 1 receptor (Homo sapiens) (UniProt P07333); settings: at 0.1 µM
[9] = target: Macrophage colony-stimulating factor 1 receptor (Homo sapiens) (UniProt P07333); settings: at 1 µM
[10] = target: Tyrosine-protein kinase Fyn (Homo sapiens) (UniProt P06241); settings: at 0.1 µM
[11] = target: Tyrosine-protein kinase Fyn (Homo sapiens) (UniProt P06241); settings: at 1 µM
[12] = target: Tyrosine-protein kinase HCK (Homo sapiens) (UniProt P08631); settings: at 0.1 µM
[13] = target: Tyrosine-protein kinase HCK (Homo sapiens) (UniProt P08631); settings: at 1 µM
[14] = target: Insulin-like growth factor 1 receptor (Homo sapiens) (UniProt P08069); settings: at 0.1 µM
[15] = target: Insulin-like growth factor 1 receptor (Homo sapiens) (UniProt P08069); settings: at 1 µM
[16] = target: Insulin receptor (Homo sapiens) (UniProt P06213); settings: at 0.1 µM
[17] = target: Insulin receptor (Homo sapiens) (UniProt P06213); settings: at 1 µM
[18] = target: Insulin receptor-related protein (Homo sapiens) (UniProt P14616); settings: at 0.1 µM
[19] = target: Insulin receptor-related protein (Homo sapiens) (UniProt P14616); settings: at 1 µM
[20] = target: T4, Tyrosine-protein kinase ITK/TSK (Homo sapiens) (UniProt Q08881); settings: at 0.1 µM;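 note: mean percent inhibition of ITK from the GSK PKIS screen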
T4 sequence (whole entry): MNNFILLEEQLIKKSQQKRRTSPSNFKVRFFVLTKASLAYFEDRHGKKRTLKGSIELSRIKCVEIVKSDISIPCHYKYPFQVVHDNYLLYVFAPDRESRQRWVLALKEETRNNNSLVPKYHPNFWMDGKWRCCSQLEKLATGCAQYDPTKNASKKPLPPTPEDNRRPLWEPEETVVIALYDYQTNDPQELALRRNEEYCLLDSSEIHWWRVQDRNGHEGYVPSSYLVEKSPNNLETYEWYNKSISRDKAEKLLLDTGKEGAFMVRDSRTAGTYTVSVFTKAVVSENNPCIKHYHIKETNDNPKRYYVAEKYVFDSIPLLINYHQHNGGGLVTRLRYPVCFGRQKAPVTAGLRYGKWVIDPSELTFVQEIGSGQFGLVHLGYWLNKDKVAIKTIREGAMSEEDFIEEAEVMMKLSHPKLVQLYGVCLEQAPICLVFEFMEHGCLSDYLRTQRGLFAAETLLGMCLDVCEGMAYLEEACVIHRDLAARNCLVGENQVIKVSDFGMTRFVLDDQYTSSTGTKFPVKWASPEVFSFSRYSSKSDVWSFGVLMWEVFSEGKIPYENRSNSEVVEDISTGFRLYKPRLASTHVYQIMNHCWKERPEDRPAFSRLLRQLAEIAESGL

Sequence of Insulin receptor-related protein (Homo sapiens) (P14616 27-742 limits assumed): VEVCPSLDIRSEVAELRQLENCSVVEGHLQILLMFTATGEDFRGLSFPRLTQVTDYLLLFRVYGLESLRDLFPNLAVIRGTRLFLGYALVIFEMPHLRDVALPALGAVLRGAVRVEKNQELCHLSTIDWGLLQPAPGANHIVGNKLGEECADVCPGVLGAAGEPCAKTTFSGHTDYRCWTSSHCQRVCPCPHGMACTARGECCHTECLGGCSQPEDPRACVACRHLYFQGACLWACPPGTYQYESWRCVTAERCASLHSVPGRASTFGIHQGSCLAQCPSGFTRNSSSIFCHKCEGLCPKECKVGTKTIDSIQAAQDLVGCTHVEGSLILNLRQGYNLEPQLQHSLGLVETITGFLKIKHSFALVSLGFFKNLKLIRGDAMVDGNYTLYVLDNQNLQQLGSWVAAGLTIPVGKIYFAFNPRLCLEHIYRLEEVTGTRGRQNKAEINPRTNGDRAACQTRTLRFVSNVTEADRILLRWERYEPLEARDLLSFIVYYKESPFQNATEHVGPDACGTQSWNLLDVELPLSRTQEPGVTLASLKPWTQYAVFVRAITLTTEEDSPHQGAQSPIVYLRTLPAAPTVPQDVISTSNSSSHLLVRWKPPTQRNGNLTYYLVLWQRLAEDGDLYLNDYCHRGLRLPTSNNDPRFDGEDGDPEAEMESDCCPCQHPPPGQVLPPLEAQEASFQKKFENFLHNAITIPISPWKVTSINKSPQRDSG
Sequence of Insulin receptor-related protein (Homo sapiens) (P14616 747-1297 limits assumed): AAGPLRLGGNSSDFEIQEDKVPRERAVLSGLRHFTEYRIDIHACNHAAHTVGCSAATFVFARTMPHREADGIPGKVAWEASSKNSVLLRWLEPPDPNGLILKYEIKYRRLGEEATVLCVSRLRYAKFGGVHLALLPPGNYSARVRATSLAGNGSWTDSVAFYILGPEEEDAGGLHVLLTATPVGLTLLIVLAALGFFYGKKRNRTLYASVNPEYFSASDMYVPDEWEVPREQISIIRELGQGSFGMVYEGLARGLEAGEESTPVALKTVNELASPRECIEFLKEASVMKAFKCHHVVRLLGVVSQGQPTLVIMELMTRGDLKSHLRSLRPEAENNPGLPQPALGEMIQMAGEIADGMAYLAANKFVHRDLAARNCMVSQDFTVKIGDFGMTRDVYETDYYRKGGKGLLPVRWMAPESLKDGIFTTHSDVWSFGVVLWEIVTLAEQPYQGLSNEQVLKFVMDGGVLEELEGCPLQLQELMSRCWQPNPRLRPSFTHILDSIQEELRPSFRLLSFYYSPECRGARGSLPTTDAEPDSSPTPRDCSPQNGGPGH
Sequence of Insulin receptor (Homo sapiens) (P06213 28-758 limits assumed): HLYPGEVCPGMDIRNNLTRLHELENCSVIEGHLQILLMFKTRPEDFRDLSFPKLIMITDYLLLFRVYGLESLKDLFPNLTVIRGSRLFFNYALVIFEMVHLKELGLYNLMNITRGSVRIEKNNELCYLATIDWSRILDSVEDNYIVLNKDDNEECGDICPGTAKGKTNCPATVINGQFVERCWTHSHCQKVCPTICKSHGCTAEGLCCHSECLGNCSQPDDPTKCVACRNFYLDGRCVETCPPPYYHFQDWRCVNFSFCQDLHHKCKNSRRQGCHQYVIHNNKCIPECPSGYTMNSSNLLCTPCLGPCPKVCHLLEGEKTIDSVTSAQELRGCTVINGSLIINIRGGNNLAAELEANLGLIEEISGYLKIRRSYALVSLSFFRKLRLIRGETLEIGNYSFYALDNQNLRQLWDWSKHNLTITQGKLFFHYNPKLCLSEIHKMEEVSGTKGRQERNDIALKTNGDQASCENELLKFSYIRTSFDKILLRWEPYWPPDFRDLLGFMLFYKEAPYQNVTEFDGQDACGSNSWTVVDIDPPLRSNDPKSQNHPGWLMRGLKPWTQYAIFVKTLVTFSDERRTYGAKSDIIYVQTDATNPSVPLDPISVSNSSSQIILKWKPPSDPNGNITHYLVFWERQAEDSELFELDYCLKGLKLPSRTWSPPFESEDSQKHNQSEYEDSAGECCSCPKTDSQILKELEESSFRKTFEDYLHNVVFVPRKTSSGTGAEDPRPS
Sequence of Insulin receptor (Homo sapiens) (P06213 763-1382 limits assumed): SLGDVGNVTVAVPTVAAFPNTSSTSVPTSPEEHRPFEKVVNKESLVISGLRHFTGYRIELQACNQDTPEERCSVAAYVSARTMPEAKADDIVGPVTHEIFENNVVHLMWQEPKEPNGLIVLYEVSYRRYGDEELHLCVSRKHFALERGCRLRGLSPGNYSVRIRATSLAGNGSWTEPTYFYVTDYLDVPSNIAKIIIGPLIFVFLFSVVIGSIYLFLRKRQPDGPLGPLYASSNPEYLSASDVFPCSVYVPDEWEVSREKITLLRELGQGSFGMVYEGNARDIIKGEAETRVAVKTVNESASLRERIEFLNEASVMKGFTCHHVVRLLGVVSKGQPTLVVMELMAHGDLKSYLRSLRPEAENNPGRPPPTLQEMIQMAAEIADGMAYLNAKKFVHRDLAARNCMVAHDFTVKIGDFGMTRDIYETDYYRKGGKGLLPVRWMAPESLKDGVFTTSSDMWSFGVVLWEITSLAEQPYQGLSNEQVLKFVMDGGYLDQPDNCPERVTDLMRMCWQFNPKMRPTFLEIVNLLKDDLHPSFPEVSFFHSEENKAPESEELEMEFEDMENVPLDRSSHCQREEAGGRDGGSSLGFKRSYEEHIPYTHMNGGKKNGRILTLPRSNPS
Sequence of Tyrosine-protein kinase Fyn (Homo sapiens) (P06241 2-537 limits assumed): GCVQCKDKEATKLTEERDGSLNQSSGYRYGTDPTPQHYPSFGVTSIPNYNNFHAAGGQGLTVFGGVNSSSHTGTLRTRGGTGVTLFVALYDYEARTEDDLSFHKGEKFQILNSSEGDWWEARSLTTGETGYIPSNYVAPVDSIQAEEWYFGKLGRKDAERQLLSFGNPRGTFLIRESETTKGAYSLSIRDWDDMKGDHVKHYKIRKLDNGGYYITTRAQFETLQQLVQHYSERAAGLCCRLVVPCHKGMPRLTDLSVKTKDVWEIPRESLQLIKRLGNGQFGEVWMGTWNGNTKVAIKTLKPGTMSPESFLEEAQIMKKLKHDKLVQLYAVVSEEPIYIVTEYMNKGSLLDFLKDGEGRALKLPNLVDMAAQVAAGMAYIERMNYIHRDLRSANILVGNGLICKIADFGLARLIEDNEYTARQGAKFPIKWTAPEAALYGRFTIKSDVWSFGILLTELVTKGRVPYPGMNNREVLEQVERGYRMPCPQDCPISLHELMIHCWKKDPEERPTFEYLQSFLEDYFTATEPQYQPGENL
Sequence of Insulin-like growth factor 1 receptor (Homo sapiens) (P08069 31-736 limits assumed): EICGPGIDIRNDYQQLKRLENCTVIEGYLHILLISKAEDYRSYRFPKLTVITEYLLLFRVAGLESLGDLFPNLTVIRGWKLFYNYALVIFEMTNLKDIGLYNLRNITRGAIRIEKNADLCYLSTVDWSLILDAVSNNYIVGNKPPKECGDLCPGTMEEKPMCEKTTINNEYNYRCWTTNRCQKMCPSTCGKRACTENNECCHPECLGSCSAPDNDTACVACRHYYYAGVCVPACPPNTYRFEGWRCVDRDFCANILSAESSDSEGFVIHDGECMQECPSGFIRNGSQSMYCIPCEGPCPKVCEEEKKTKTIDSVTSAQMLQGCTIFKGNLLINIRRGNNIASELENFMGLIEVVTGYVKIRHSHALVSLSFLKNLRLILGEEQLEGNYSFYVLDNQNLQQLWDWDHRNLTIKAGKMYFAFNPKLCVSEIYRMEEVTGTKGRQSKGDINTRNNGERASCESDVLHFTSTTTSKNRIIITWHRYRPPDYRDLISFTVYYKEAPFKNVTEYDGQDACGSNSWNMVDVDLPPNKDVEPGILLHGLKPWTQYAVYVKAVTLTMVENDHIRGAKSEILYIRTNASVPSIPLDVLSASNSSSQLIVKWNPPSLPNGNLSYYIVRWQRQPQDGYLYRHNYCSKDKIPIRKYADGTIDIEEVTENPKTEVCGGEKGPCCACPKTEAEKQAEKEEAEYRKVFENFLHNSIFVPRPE
Sequence of Insulin-like growth factor 1 receptor (Homo sapiens) (P08069 741-1367 limits assumed): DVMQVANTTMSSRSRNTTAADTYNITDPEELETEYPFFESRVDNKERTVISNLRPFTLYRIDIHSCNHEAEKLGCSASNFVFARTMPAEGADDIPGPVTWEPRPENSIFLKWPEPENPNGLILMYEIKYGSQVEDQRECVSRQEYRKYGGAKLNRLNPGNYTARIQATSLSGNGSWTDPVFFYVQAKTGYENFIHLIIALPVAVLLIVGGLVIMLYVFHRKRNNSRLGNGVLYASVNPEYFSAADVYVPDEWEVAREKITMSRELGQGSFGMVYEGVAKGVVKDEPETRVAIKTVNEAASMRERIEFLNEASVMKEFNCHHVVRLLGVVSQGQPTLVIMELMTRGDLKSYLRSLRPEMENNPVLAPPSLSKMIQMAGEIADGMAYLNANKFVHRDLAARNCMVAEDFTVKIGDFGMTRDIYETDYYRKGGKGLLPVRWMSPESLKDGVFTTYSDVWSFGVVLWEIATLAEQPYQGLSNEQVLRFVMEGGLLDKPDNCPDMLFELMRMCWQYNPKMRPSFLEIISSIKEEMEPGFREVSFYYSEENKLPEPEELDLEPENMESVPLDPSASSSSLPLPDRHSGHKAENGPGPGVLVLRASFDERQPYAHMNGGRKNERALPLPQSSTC
Sequence of Tyrosine-protein kinase HCK (Homo sapiens) (P08631 2-526 limits assumed): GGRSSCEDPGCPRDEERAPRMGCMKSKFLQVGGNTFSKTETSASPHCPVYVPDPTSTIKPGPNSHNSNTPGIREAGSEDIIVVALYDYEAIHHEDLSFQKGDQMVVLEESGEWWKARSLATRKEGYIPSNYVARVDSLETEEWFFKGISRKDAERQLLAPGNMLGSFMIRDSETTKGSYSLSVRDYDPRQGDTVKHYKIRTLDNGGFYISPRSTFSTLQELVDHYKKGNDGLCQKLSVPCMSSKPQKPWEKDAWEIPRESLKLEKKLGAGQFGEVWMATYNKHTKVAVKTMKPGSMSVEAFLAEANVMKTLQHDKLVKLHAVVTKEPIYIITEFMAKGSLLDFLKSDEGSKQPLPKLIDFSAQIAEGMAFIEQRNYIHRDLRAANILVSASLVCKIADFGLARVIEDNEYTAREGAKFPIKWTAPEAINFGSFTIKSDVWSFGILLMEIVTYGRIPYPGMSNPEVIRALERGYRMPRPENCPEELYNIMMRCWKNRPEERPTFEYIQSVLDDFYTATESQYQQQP

| SMILES | inhibition [1] | inhibition [2] | inhibition [3] | inhibition [4] | inhibition [5] | inhibition [6] | inhibition [7] | inhibition [8] | inhibition [9] | inhibition [10] | inhibition [11] | inhibition [12] | inhibition [13] | inhibition [14] | inhibition [15] | inhibition [16] | inhibition [17] | inhibition [18] | inhibition [19] | inhibition [20] |
| --- | --- | --- | --- | --- | --- | --- | --- | --- | --- | --- | --- | --- | --- | --- | --- | --- | --- | --- | --- | --- |
| NC(=O)c1ccc2c(-c3ccnc(NCCCO)n3)c(-c3ccc(F)cc3)nn2c1 | 5.15% | 3.87% | 4.03% | 14% | -0.97% | 2.83% | 1.06% | 5.2% | 8.64% | 2.14% | 5.23% | 7.1% | 15.6% | 3.95% | 6.12% | 10.3% | 6.62% | 4.18% | 4.01% | 1.32% |
| N#Cc1ccc2c(-c3ccnc(NC4CC4)n3)c(-c3ccc(F)cc3)nn2c1 | 4.02% | 2.66% | 0.98% | 2.64% | 4.7% | -1.37% | 4.18% | -2.75% | 4.65% | -0.41% | 0.92% | 1.95% | 1.1% | 1.58% | -2.63% | 0.02% | -1.67% | -0.15% | 0.6% | 0.02% |
| CS(=O)(=O)Nc1ccc(-c2cc(-c3ccccc3)cc(C(N)=O)c2N)cc1 | 1.82% | 0.78% | 3.05% | 3.79% | -1.74% | 11.7% | 14.7% | 1.42% | 9.05% | 1.39% | -0.83% | 2.58% | 4.51% | 15.8% | 8.99% | 4.43% | 3.29% | -1.45% | 0.85% | 0.8% |
| COc1c(C(N)=O)cc(-c2ccc(Cl)cc2)cc1-c1ccc(S(N)(=O)=O)cc1 | 5.67% | 4.84% | 8.71% | 11.8% | 0.7% | 2.5% | 0.39% | 5.24% | 4.74% | 1.12% | 2.81% | 6.39% | 7.93% | 7.44% | 4.41% | 9.51% | 5.04% | 2.33% | 3.46% | 2.02% |
| Cn1c(-c2nonc2N)nc2cnccc21 | 10.4% | 4.28% | 5.16% | 5.36% | 6.27% | 2.31% | -0.12% | -0.13% | 4.58% | 1.61% | 2.28% | 6.35% | 6.33% | 1.93% | 3.66% | 5.09% | 6.68% | 2.16% | -0.85% | 1.03% |
| CS(=O)(=O)CCNCc1ccoc1-c1ccc2ncnc(Nc3ccc(OCc4ccccc4)cc3)c2c1 | 1.8% | 2.42% | 3.33% | 3.38% | 2.16% | 2.25% | 2.83% | -0.38% | 6.09% | 1.81% | 7.94% | 0.7% | 5.65% | 1.37% | -0.73% | 0.36% | 1.13% | -1.72% | 0.44% | -0.12% |
